{
  "source": "PubChem BioAssay AID624305",
  "about": "(National Center for Advancing Translational Sciences (NCATS), 2012)",
  "note": "Inconclusive results are not listed. Where a call stands in place of a potency, no number is given. Active and inactive are the calls of the source. Calls come from the whole dose curve; as a rule, active = well fitted activation curve with a large enough effect; inconclusive = small, poorly fitted or top-dose-only effect; inactive = no such curve, though single readings can be large or run the other way. Potency is the fitted concentration of half-maximal effect.",
  "data": [
    {"experiment": "qHTS assay for re-activators of p53 using a Luc reporter: Hit Validation; note: nearly all actives have a fitted effect of over 75% in size", "details": "p53-responsive luciferase reporter cells, luminescence, H1299 line expressing heat-sensitive Ala138Val p53; series mostly up to 46.1 µM", "procedure,_shortened": "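Hit confirmation with a 1:5 dilution series, at 37 deg C for 24 hrs, in H1299 cells co-expressing temperature-sensitive p53-A138V and p53-responsive luciferase. Nocodazole served as control; luminescence read after 10 min with detection reagent.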", "values": [
      {"smiles": "CCc1cc2c(=O)c(-c3ccc4c(c3)OCCO4)coc2cc1OS(C)(=O)=O", "Potency": "4.61 µM (active)"},
      {"smiles": "CCOCCCNc1nc2c([nH]1)c(=O)n(C)c(=O)n2C", "Potency": "inactive"},
      {"smiles": "CCOc1ccc2c(c1)C(=NNC(=O)c1ccncc1)c1cc(OCC)ccc1-2", "Potency": "inactive"},
      {"smiles": "CCOc1ccc(OCCSc2nc3ccccc3n2CC(=O)O)cc1", "Potency": "inactive"},
      {"smiles": "Clc1ccc(-c2cn3c(n2)-c2ccccc2C3)cc1Cl", "Potency": "10.3 µM (active)"},
      {"smiles": "O=C(c1cccs1)c1coc2ccc(O)cc12", "Potency": "16.4 µM (active)"},
      {"smiles": "Cc1cc(C(=O)COC(=O)c2cccc(O)c2)c(C)n1C1CC1", "Potency": "0.13 µM (active)"},
      {"smiles": "Cc1cccc(N/C=C/C(=O)c2cccs2)c1C", "Potency": "0.0651 µM (active)"},
      {"smiles": "NS(=O)(=O)c1ccc(CCNCc2cccnc2)cc1", "Potency": "inactive"},
      {"smiles": "COc1ccccc1C(=O)CC(=O)c1ccccc1", "Potency": "inactive"},
      {"smiles": "CC(=O)c1c(C)[nH]c(C(=O)OCC(=O)c2ccc(C)s2)c1C", "Potency": "inactive"},
      {"smiles": "COCCn1c(SCC(=O)Nc2ccc(N3CCOCC3)cc2)nc2ccccc21", "Potency": "inactive"},
      {"smiles": "O=C1CCCC(O)=C1N=Nc1ccc2c(c1)OCO2", "Potency": "23.1 µM (active)"},
      {"smiles": "C/C(Cn1nnc([N+](=O)[O-])n1)=N\\NC(=O)c1ccc(C)cc1", "Potency": "inactive"},
      {"smiles": "Cc1ccc2c(c1)CCCN2C(=O)Nc1ccc2c(c1)OCO2", "Potency": "inactive"},
      {"smiles": "COc1cc(NC(=O)C(C)C)ccc1NC(=O)c1ccco1", "Potency": "7.31 µM (active)"},
      {"smiles": "Cc1cccc(-n2nc([N+](=O)[O-])c(=NC3CCN(Cc4ccccc4)CC3)n2O)c1", "Potency": "inactive"},
      {"smiles": "N#C/C(=C\\c1ccc(OCc2ccc(Br)cc2)cc1)C(=O)Nc1cccc(C(=O)O)c1", "Potency": "2.91 µM (active)"},
      {"smiles": "Cc1cnc(C(=O)OCC(=O)Nc2ccc(OCc3ccccc3)cc2)cn1", "Potency": "18.4 µM (active)"},
      {"smiles": "CCCCn1c(/C=N/Nc2nc3ccccc3[nH]2)nc2ccccc21", "Potency": "23.1 µM (active)"},
      {"smiles": "O=C(Nc1ccc(Cl)cn1)C1CCN(c2ncnc3c2nc2n3CCCCC2)CC1", "Potency": "inactive"},
      {"smiles": "Cc1ccc(S(=O)(=O)NCC(=O)NCC(=O)N2CCC(C)CC2)cc1", "Potency": "inactive"},
      {"smiles": "COc1ccc(C(=O)N/N=C(\\C)c2ccccn2)cc1OC", "Potency": "13 µM (active)"},
      {"smiles": "Cc1ccc(S(=O)(=O)c2cn(CC(=O)Nc3ccccc3)c3ccc(F)cc3c2=O)cc1", "Potency": "inactive"},
      {"smiles": "Cc1occc1C(=O)NNC(=S)Nc1ccccc1C(F)(F)F", "Potency": "13 µM (active)"},
      {"smiles": "COc1ccc(-c2cc(C(F)(F)F)nc(-n3ccnc3C)n2)cc1", "Potency": "inactive"},
      {"smiles": "O=C(CSc1ccccc1)Nc1ccc(-c2nc3ccccc3[nH]2)cc1", "Potency": "inactive"},
      {"smiles": "Cc1cc(C)cc(OCC(=O)NNC(=O)c2ccccn2)c1", "Potency": "inactive"},
      {"smiles": "CCCSc1ccc2nc(-c3ccccc3)cn2c1", "Potency": "0.206 µM (active)"},
      {"smiles": "CC1(C)NC(=O)N(CC(=O)N2CCN(S(=O)(=O)c3ccccc3C(F)(F)F)CC2)C1=O", "Potency": "inactive"},
      {"smiles": "Cc1cccc(-n2c(C)cc(C(=O)NC3CCCCC3)c2C)c1", "Potency": "7.31 µM (active)"},
      {"smiles": "CC12CN(C(=O)c3cccc([N+](=O)[O-])c3)C3(C#N)CC1CCC23C", "note": "(stereo not drawn)", "Potency": "inactive"},
      {"smiles": "O=C(N/N=C\\c1cc(Cl)ccc1O)c1ccc(S(=O)(=O)N2CCCCC2)cc1", "Potency": "inactive"},
      {"smiles": "Cc1ccc(NC(CC(=O)c2ccccc2)c2ccc(F)cc2)cc1", "note": "(stereo not drawn)", "Potency": "inactive"},
      {"smiles": "Cc1noc(C)c1COc1ccc(C(=O)NCCOc2ccccc2)cc1", "Potency": "inactive"},
      {"smiles": "C=CCn1c(C)cc(C(=O)CSc2nc3ccccc3o2)c1C", "Potency": "0.731 µM (active)"},
      {"smiles": "N#Cc1cc2c(nc1SCC(=O)Nc1nccs1)CCCCC2", "Potency": "0.206 µM (active)"},
      {"smiles": "Cc1occc1C(=O)NN=C1C2CC3CC(C2)CC1C3", "Potency": "inactive"}
    ]}
  ]
}
